# In the supplement of paper PMC8728848:
# The entries come from a sample that favours the strongest signals as a whole.
# Tests used:
# Assay in all cases: glycan array binding signal (z-score within array); higher = stronger binding
# Conditions in all cases: glycan notation: IUPAC condensed, linker removed
# [1] = molecular target: Fuc(a1-2)Gal(b1-3)GalNAc(b1-4)[Neu5Ac(a2-3)]Gal(b1-4)Glc
# Summary of the method: (§1)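 The Consortium for Functional Glycomics database supplied 3228 glycan arrays, of which those lacking an available protein sequence were dropped. The binding signal, a within-array Z-score, was averaged across arrays of the same protein sequence and across linkers. Negative scores can be read as non-binding.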
# Fuc(a1-2)Gal(b1-4)Glc = molecular target: Fuc(a1-2)Gal(b1-4)Glc
# Summary of the method: as §1
# Fuc(a1-2)Gal(b1-4)Glc6S = molecular target: Fuc(a1-2)Gal(b1-4)Glc6S
# Summary of the method: as §1
# [2] = molecular target: Fuc(a1-2)[GalNAc(a1-3)]Gal(b1-3)GlcNAc
# Summary of the method: as §1
# [3] = molecular target: Fuc(a1-3)[Gal(b1-4)]GlcNAc(b1-4)Gal(b1-4)[Fuc(a1-3)]GlcNAc
# Summary of the method: as §1
# Gal(a1-2)Gal = molecular target: Gal(a1-2)Gal
# Summary of the method: as §1
# [4] = molecular target: Gal(a1-3)Gal(b1-4)GlcNAc(b1-3)GalNAc
# Summary of the method: as §1
# Gal(a1-4)Gal(b1-4)Glc = molecular target: Gal(a1-4)Gal(b1-4)Glc
# Summary of the method: as §1
# [5] = molecular target: Gal(a1-4)Gal(b1-4)GlcNAc(b1-3)Gal(b1-4)Glc
# Summary of the method: as §1
# [6] = molecular target: Gal(b1-3)GlcNAc(b1-3)Gal(b1-3)GlcNAc
# Summary of the method: as §1
# [7] = molecular target: Gal(b1-4)GlcNAc(a1-6)Gal(b1-4)GlcNAc
# Summary of the method: as §1
# Gal3S(b1-3)GalNAc = molecular target: Gal3S(b1-3)GalNAc
# Summary of the method: as §1
# Gal3S(b1-4)GlcNAc = molecular target: Gal3S(b1-4)GlcNAc
# Summary of the method: as §1
# [8] = molecular target: Neu5Ac(a2-3)Gal(b1-3)GalNAc
# Summary of the method: as §1
# [9] = molecular target: Neu5Ac(a2-3)Gal(b1-3)GalNAc(b1-4)[Neu5Ac(a2-3)]Gal(b1-4)Glc
# Summary of the method: as §1
# [10] = molecular target: Neu5Ac(a2-3)Gal(b1-3)GalNAc6S
# Summary of the method: as §1
# [11] = molecular target: Neu5Ac(a2-3)Gal(b1-3)GlcNAc(b1-3)GalNAc
# Summary of the method: as §1
# [12] = molecular target: Neu5Ac(a2-3)Gal(b1-3)[Fuc(a1-4)]GlcNAc(b1-3)Gal(b1-3)[Fuc(a1-4)]GlcNAc
# Summary of the method: as §1
# [13] = molecular target: Neu5Ac(a2-3)Gal(b1-3)[Neu5Ac(a2-6)]GalNAc
# Summary of the method: as §1
# [14] = molecular target: Neu5Ac(a2-3)Gal(b1-4)GlcNAc(b1-6)[Neu5Ac(a2-3)Gal(b1-3)]GalNAc
# Summary of the method: as §1
# [15] = molecular target: Neu5Ac(a2-3)[Neu5Ac(a2-6)]GalNAc
# Summary of the method: as §1
# Neu5Ac(a2-6)GalNAc = molecular target: Neu5Ac(a2-6)GalNAc
# Summary of the method: as §1
# [16] = molecular target: Neu5Ac(a2-6)GlcNAc(b1-4)GlcNAc
# Summary of the method: as §1
# [17] = molecular target: Neu5Gc(a2-3)Gal(b1-4)[Fuc(a1-3)]GlcNAc
# Summary of the method: as §1
# [18] = molecular target: Fuc(a1-2)Gal(b1-3)[Fuc(a1-4)]GlcNAc
# Summary of the method: as §1
# [19] = molecular target: Fuc(a1-2)Gal(b1-4)[Fuc(a1-3)]GlcNAc(b1-2)Man(a1-3)[Fuc(a1-2)Gal(b1-4)[Fuc(a1-3)]GlcNAc(b1-2)Man(a1-6)]Man(b1-4)GlcNAc(b1-4)GlcNAc
# Summary of the method: as §1
# [20] = molecular target: Fuc(a1-2)[Gal(a1-3)]Gal(b1-4)Glc
# Summary of the method: as §1
# [21] = molecular target: Fuc(a1-2)[Gal(a1-3)]Gal(b1-4)GlcNAc
# Summary of the method: as §1
# [22] = molecular target: Fuc(a1-3)[Gal(b1-4)]GlcNAc(b1-4)Gal(b1-4)[Fuc(a1-3)]GlcNAc(b1-4)Gal(b1-4)[Fuc(a1-3)]GlcNAc
# Summary of the method: as §1
# [23] = molecular target: Fuc(a1-3)[Gal3S(b1-4)]GlcNAc6S
# Summary of the method: as §1
# Fuc(a1-4)GlcNAc = molecular target: Fuc(a1-4)GlcNAc
# Summary of the method: as §1
# Gal(a1-3)Gal = molecular target: Gal(a1-3)Gal
# Summary of the method: as §1
# [24] = molecular target: Gal(a1-3)Gal(b1-3)[Fuc(a1-4)]GlcNAc(b1-2)Man(a1-3)[Gal(a1-3)Gal(b1-3)[Fuc(a1-4)]GlcNAc(b1-2)Man(a1-6)]Man(b1-4)GlcNAc(b1-4)GlcNAc
# Summary of the method: as §1
# [25] = molecular target: Gal(b1-3)GlcNAc(b1-3)Gal(b1-4)GlcNAc(b1-6)[Gal(b1-3)GlcNAc(b1-3)]Gal(b1-4)Glc
# Summary of the method: as §1
# [26] = molecular target: Gal(b1-3)[Fuc(a1-4)]GlcNAc(b1-3)Gal(b1-4)[Fuc(a1-3)]GlcNAc
# Summary of the method: as §1
# [27] = molecular target: Gal(b1-3)[Neu5Ac(a2-6)]GalNAc
# Summary of the method: as §1
# [28] = molecular target: Gal(b1-4)GlcNAc(b1-3)[Gal(b1-4)GlcNAc(b1-6)]Gal(b1-4)GlcNAc
# Summary of the method: as §1
# [29] = molecular target: Gal(b1-4)GlcNAc(b1-6)[Gal(b1-3)]GalNAc
# Summary of the method: as §1
# [30] = molecular target: GalNAc(b1-4)GlcNAc(b1-2)Man(a1-3)[GalNAc(b1-4)GlcNAc(b1-2)Man(a1-6)]Man(b1-4)GlcNAc(b1-4)GlcNAc
# Summary of the method: as §1
# [31] = molecular target: GlcNAc(a1-4)Gal(b1-4)GlcNAc(b1-3)Gal(b1-4)[Fuc(a1-3)]GlcNAc(b1-3)Gal(b1-4)[Fuc(a1-3)]GlcNAc
# Summary of the method: as §1
# [32] = molecular target: GlcNAc(b1-2)Gal(b1-3)GalNAc
# Summary of the method: as §1
# [33] = molecular target: GlcNAc(b1-3)Gal(b1-3)GalNAc
# Summary of the method: as §1
# GlcNAc(b1-3)GalNAc = molecular target: GlcNAc(b1-3)GalNAc
# Summary of the method: as §1
# [34] = molecular target: Man(a1-2)Man(a1-3)[Man(a1-6)]Man(a1-6)[Man(a1-2)Man(a1-3)]Man(b1-4)GlcNAc(b1-4)GlcNAc
# Summary of the method: as §1
# [35] = molecular target: Man(a1-3)[Man(a1-6)]Man(a1-6)[Man(a1-3)]Man
# Summary of the method: as §1
# [36] = molecular target: Neu5Ac(a2-3)Gal(b1-3)GlcNAc(b1-3)Gal(b1-4)GlcNAc
# Summary of the method: as §1
# [37] = molecular target: Neu5Ac(a2-3)Gal(b1-4)GlcNAc(b1-3)Gal(b1-4)GlcNAc(b1-3)Gal(b1-4)GlcNAc
# Summary of the method: as §1
# [38] = molecular target: Neu5Ac(a2-3)Gal(b1-4)GlcNAc(b1-3)Gal(b1-4)[Fuc(a1-3)]GlcNAc
# Summary of the method: as §1
# [39] = molecular target: Neu5Ac(a2-3)Gal(b1-4)[Fuc(a1-3)]GlcNAc(b1-3)GalNAc
# Summary of the method: as §1
# [40] = molecular target: Neu5Ac(a2-6)Gal(b1-4)GlcNAc(b1-2)Man(a1-3)[Neu5Ac(a2-6)Gal(b1-4)GlcNAc(b1-2)Man(a1-6)]Man(b1-4)GlcNAc(b1-4)GlcNAc
# Summary of the method: as §1
# [41] = molecular target: Neu5Ac(a2-6)Gal(b1-4)GlcNAc(b1-2)Man(a1-6)[GlcNAc(b1-2)Man(a1-3)]Man(b1-4)GlcNAc(b1-4)GlcNAc
# Summary of the method: as §1
# [42] = molecular target: Neu5Ac(a2-6)Gal(b1-4)GlcNAc(b1-3)GalNAc
# Summary of the method: as §1
# [43] = molecular target: Neu5Ac(a2-8)Neu5Ac(a2-8)Neu5Ac(a2-8)Neu5Ac(a2-3)[GalNAc(b1-4)]Gal(b1-4)Glc
# Summary of the method: as §1
# [44] = molecular target: Neu5Gc(a2-3)Gal(b1-4)GlcNAc
# Summary of the method: as §1
binder,measurement,setting,value
"exo-alpha-sialidase (Propionibacterium acnes), Q6A7G1 (protein) GSHMSGRAPAPVAATTQPKLVTGDITSTDQSGTNLFFGKKIVRNARGAIMKVDRTWPAAVPAPLPDVRADSSTRMLLGPVVDLAVNEHPEGVFYRIPALATASNGDLLASYDLRPGSAGDAPNPNSIVQRRSRDNGRTWGPQTVIHAGTPGRRKVGYSDPSYLVDPATGRILNFHVKSYDRGFATSEVGTDPDDRHVLHAEVSTSTDNGHTWTHRDITREITSDPTTRTRFVASGQGIALLHGPHAGRLIAQMTVRNSVGQQAQSIYSDDHGITWHAGNPVGRMMDENKVVELSDGTLMLNSRDAARSGRRKVAYSQDGGLTWGPVKLVDDLIDPTNNAQIIRAYPNARAGSAKARILLFTNARNATERVNGTLSVSCDDGRTWVSHQTYMPGEVGYTTAAVQSDGALGVLWERDGIRYSTIPMGWLNSVCPLAPSGRPTSGKPTSGTSLPPTAT",glycan array binding signal (z-score),[1],-0.338
same,glycan array binding signal (z-score),Fuc(a1-2)Gal(b1-4)Glc,-0.361
same,glycan array binding signal (z-score),Fuc(a1-2)Gal(b1-4)Glc6S,-0.256
same,glycan array binding signal (z-score),[2],-0.343
same,glycan array binding signal (z-score),[3],-0.311
same,glycan array binding signal (z-score),Gal(a1-2)Gal,-0.331
same,glycan array binding signal (z-score),[4],-0.36
same,glycan array binding signal (z-score),Gal(a1-4)Gal(b1-4)Glc,-0.366
same,glycan array binding signal (z-score),[5],-0.337
same,glycan array binding signal (z-score),[6],-0.354
same,glycan array binding signal (z-score),[7],-0.353
same,glycan array binding signal (z-score),Gal3S(b1-3)GalNAc,-0.343
same,glycan array binding signal (z-score),Gal3S(b1-4)GlcNAc,-0.268
same,glycan array binding signal (z-score),[8],3.6
same,glycan array binding signal (z-score),[9],6.27
same,glycan array binding signal (z-score),[10],3.54
same,glycan array binding signal (z-score),[11],3.71
same,glycan array binding signal (z-score),[12],0.022
same,glycan array binding signal (z-score),[13],3.45
same,glycan array binding signal (z-score),[14],4.39
same,glycan array binding signal (z-score),[15],4.53
same,glycan array binding signal (z-score),Neu5Ac(a2-6)GalNAc,-0.072
same,glycan array binding signal (z-score),[16],3.52
same,glycan array binding signal (z-score),[17],-0.196
"PEB3 (Campylobacter jejuni), Q0PBL7 (protein) MKKIITLFGACALAFSMANADVNLYGPGGPHTALKDIANKYSEKTGVKVNVNFGPQATWFEKAKKDADILFGASDQSALAIASDFGKDFNVSKIKPLYFREAIILTQKGNPLKIKGLKDLANKKVRIVVPEGAGKSNTSGTGVWEDMIGRTQDIKTIQNFRNNIVAFVPNSGSARKLFAQDQADAWITWIDWSKSNPDIGTAVAIEKDLVVYRTFNVIAKEGASKETQDFIAYLSSKEAKEIFKKYGWRE",glycan array binding signal (z-score),[1],0.671
same,glycan array binding signal (z-score),[18],7.5
same,glycan array binding signal (z-score),[19],4.64
same,glycan array binding signal (z-score),[20],-1.35
same,glycan array binding signal (z-score),[21],0.283
same,glycan array binding signal (z-score),[22],0.144
same,glycan array binding signal (z-score),[23],0.696
same,glycan array binding signal (z-score),Fuc(a1-4)GlcNAc,-0.82
same,glycan array binding signal (z-score),Gal(a1-3)Gal,-0.384
same,glycan array binding signal (z-score),[24],4.25
same,glycan array binding signal (z-score),[4],0.06
same,glycan array binding signal (z-score),[25],-0.921
same,glycan array binding signal (z-score),[26],-0.524
same,glycan array binding signal (z-score),[27],-1.27
same,glycan array binding signal (z-score),[28],-0.199
same,glycan array binding signal (z-score),[29],0.227
same,glycan array binding signal (z-score),[30],4.25
same,glycan array binding signal (z-score),[31],3.7
same,glycan array binding signal (z-score),[32],-0.834
same,glycan array binding signal (z-score),[33],2.96
same,glycan array binding signal (z-score),GlcNAc(b1-3)GalNAc,-0.715
same,glycan array binding signal (z-score),[34],-0.005
same,glycan array binding signal (z-score),[35],-1.11
same,glycan array binding signal (z-score),[36],-0.117
same,glycan array binding signal (z-score),[37],-1.17
same,glycan array binding signal (z-score),[38],0.473
same,glycan array binding signal (z-score),[39],4.53
same,glycan array binding signal (z-score),[40],0.39
same,glycan array binding signal (z-score),[41],-0.237
same,glycan array binding signal (z-score),[42],-0.21
same,glycan array binding signal (z-score),[16],-0.895
same,glycan array binding signal (z-score),[43],-0.3
same,glycan array binding signal (z-score),[44],-0.701
